# Bioassay records (PubChem BioAssay)
# Pf growth 48h: P. falciparum growth inhibition at 48 hours (one generation); Potency, µM (doses to about 28.7 µM), most hits filed as inhibitors; AID 504832; actives 5.9% (n = 310,000); P. falciparum luciferase growth in erythrocytes, 48 h
#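 Erythrocytes infected with P. falciparum carrying an integrated firefly luciferase reporter (2% hematocrit, 0.1% parasitemia final) were exposed to compounds in RPMI 1640 with 0.5% Albumax at 37 C, 5% CO2. Growth inhibition was scored as reduced luminescence.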
# Pf growth 96h: P. falciparum growth inhibition at 96 hour, primary screen for plastid delayed-death inhibitors | P. falciparum luciferase reporter growth, 96 h | Potency, µM (doses to about 28.7 µM), actives largely listed as inhibitors | actives 6.9% (n = 320,000) | AID 504834
#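 96 h incubation, 37 C, 5% CO2, of luciferase-reporter P. falciparum-infected RBCs (2% hematocrit, 0.05% parasitemia final) with test compounds; endpoint luminescence.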
# Shiga toxin inh: inhibitors of Shiga toxin in Vero cells; AID 2315; actives 9.2% (n = 290,000); Vero cells, Shiga toxin protein synthesis inhibition reporter; inhibition, % at 38.7 µM; in the data active = inhibition mostly above about 28%, no sharp cut-off; inactive = mostly below about 43%
# CHX counter: counter-screen for Shiga toxin inhibitors: cycloheximide protein synthesis inhibition. cell reporter, cycloheximide protein synthesis inhibition counterscreen. max response, %. actives 12% (n = 300,000); in the data active = max response mostly above about 13%, no sharp cut-off; inactive = mostly below about 14%; also: read at 38.3 µM for the half of the compounds with a filed dose
# HCMV antiviral: inhibitors of human cytomegalovirus. HFF cells, HCMV-luciferase reporter, 72 h; hits give low values. activity change, negative = inhibition, % at 57.5 µM. actives 4.5% (n = 410,000). AID 1259415; in the data active = activity change below about -60%; inconclusive = no clear call, values can overlap the other calls; inactive = above about -39%
#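 Two-dose cell screen: HFF monolayers treated with compounds and infected with luciferase-expressing HCMV at 1 PFU/cell, 72 h at 37C, then lysed for luciferase measurement.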
# Numbers stand for hits; – = inactive; ? = inconclusive; · = no result shown; [ ] = dose if it differs, or a comment. Shown are actives, neighbours in structure and some others; about 20% of the full set was active somewhere. Unless noted, calls follow the shape of the dose curve; as a rule, active = well fitted inhibition curve with a large enough effect; inconclusive = small, poorly fitted or top-dose-only effect, or another doubt; inactive = no such curve, though single readings can be large or run the other way.
SMILES,Pf growth 48h,Pf growth 96h,Shiga toxin inh,CHX counter,HCMV antiviral
CSCc1ccc(C(=O)N2CCC(N3CCC(C(=O)NC(C)C)CC3)CC2)o1,–,–,–,–,-64.3
CC1CCN(C(=O)C2CCN(c3nnc(-n4cccc4)s3)CC2)CC1,–,–,–,–,?
COc1ccc2c(c1)OC[C@H]1[C@H]2N2C(=O)c3cc(OC)c(OC)cc3NC(=O)[C@@]2(C)[C@H]1c1ccccc1,2.3µM,6.6µM,·,·,–
CC(=O)c1ccc(NC(=O)CCc2c(C)nn(-c3ccc(N4CCOCC4)nn3)c2C)cc1,–,–,40,44,–
COc1ccc(C(=O)N[C@H](C(=O)Nc2nc3c(s2)CCCC3)C(C)C)cc1,–,–,79,59,–
CN1C[C@@H]2C[C@@H](c3cccn3-c3nccs3)N3CCC[C@@]23C1=O,–,–,–,–,?
Cc1ccc(C2CCN(C(=S)Nc3cccc(C)c3)C2)cc1 (stereo not given),–,–,34,20,?
O=C(NCc1cccs1)c1nc2c(nnn2Cc2ccccc2Cl)c(=O)[nH]1,4.1µM,–,–,–,-102
Cc1cc(C)n(CC(=O)NC2CCCc3c2cnn3-c2ccccc2F)n1 (stereo not given),–,?,–,–,–
Cc1ccccc1Nc1nc(Cl)nc(NC(C)(C)C)n1,·,·,·,·,–
COC(=O)Cc1ccc(NC(=S)N2CCN(c3cc(Cl)ccc3C)CC2)cc1,–,?,–,–,-70
CC(C)C[C@H]1CN=C(Nc2ccccc2)N1CC1CCCCCC1,?,10µM,·,·,–
COc1ccc(-c2noc(-c3ccc(N4CCCCC4C)c([N+](=O)[O-])c3)n2)cc1OC (stereo not given),·,·,·,·,–
CC(C)c1cc(=O)n2c(nc3ccccc32)[nH]1,–,?,–,13.2,–
COc1ccc2cc(CN(CC3CCCO3)C(=O)Nc3ccccc3)c(=O)[nH]c2c1 (stereo not given),?,–,–,–,–
Cn1ccnc1C(=O)Cc1ccc([N+](=O)[O-])cc1,·,·,·,·,–
CCOc1ccc(/C=C2/C(=O)N(c3ccc(OC)cc3)C(=S)N2CC(=O)OC)cc1OCC,?,?,12,30,–
CCOC(=O)c1cc2c(nc1C)-c1cc(Cl)cc(Cl)c1OC2O (stereo not given),6.6µM,4.7µM,–,–,–
CCOC(=O)CC(NC(=O)c1cccc2c1C(=O)N(Cc1cccnc1)C2)c1ccc(OC(C)C)cc1 (stereo not given),9.3µM,?,–,–,–
OC(COC(c1ccc(Cl)cc1)c1ccc(Cl)cc1)CN1CCCC1 (stereo not given),?,4.7µM,–,–,–
CCCCN(C(=O)NCCCCCCNC(=O)N(CCCC)C1CCS(=O)(=O)C1)C1CCS(=O)(=O)C1 (stereo not given),?,?,–,–,–
CC(C)OCCCNC(=O)c1ccc(CSc2nc3cccnc3n2Cc2ccccc2)cc1,·,·,·,·,-98
C/C(=N/NC(=O)CNC(=O)Cc1ccc(Cl)cc1)c1ccco1,–,–,–,–,–
O=C(O)c1nc(-c2ccccc2)n(-c2ccccc2)n1,–,–,–,–,–
CCOc1ccc(-n2c(CC)nc3c(cnn3-c3ccc(Cl)cc3)c2=O)cc1,·,·,·,·,–
SMILES,Pf growth 48h,Pf growth 96h,Shiga toxin inh,CHX counter,HCMV antiviral
CC(=O)Nc1cccc(-c2ccnc3c2CC(C(=O)NCCc2ccccc2)O3)c1 (stereo not given),·,·,·,·,-86.1
CC(=O)Oc1ccc(N(C(C)=O)S(=O)(=O)c2ccc3ccccc3c2)cc1,–,–,–,–,-71
CC(C)CN1C2CCCC1CC(NC(=O)c1ccc([N+](=O)[O-])cc1)C2 (stereo not given),–,?,–,–,–
CCc1ccc(NC(=O)CCC(=O)c2ccc(C)cc2)cc1,–,–,–,–,–
CCN(CC)C(=O)COCc1cc(-c2ccc3c(c2)OCO3)on1,–,–,–,21,–
COc1ccccc1Cn1c(CNS(=O)(=O)c2ccc(C(C)C)cc2)nc2cccnc21,·,·,·,·,–
COC(=O)c1cccc(N2C(=O)C[C@](Sc3ccc(OC)cc3)(C(=O)N(C)C)[C@H]2c2ccc(OC)cc2)c1,·,·,·,·,–
Cc1ccccc1OCC(=O)N1N=C(c2cccnc2)CC1(O)C(F)(F)F (stereo not given),?,–,–,–,–
Cc1ccc(C2=CC(=O)CC(C)(C)C2=O)cc1,·,·,·,·,–
COc1cccc(S(=O)(=O)Nc2cccc(C(=O)N3CCCCCC3)c2)c1,–,–,–,–,–
C/C(Cn1nc([N+](=O)[O-])cc1C)=N\NC(=O)c1ccc(O)cc1O,–,–,–,30,–
CC(=O)Nc1ccc2nc(-c3cc(C)ccc3C)[nH]c2c1,·,·,·,·,–
CCCCCCCCCCOC(=O)Cn1c(COc2ccccc2)[n+](C)c2ccccc21,?,?,–,–,–
O=C(CSCc1ccc(Cl)cc1)Nc1ccc2c(c1)OCO2,–,12µM,–,–,–
Cc1nc2ccccc2c2c1C(=O)N(C1CCCCCCC1)C2=O,–,–,–,–,–
COc1ccc(NC(=O)COC(=O)C2CC2)c(OC)c1,–,–,·,·,–
CCCCCCCN1C(Nc2ccccc2)=NC[C@@H]1Cc1ccccc1,?,5.22µM,–,–,?
CCOC(=O)Cc1cnc(NC(=O)CSc2nc(C(C)C)cc(=O)[nH]2)s1,–,?,–,–,–
COc1ccc(C(=O)Nc2ccc(C3CC3(Cl)Cl)cc2)cc1 (stereo not given),–,–[1.15 µM],–,21,?
Cc1[nH]c2ccccc2c1/C=N/NC(=O)c1cc(C(C)(C)C)[nH]n1,?,–,–,12.4,–
CCCN1CCc2c(sc(NC(=O)CCS(=O)(=O)c3ccccc3)c2C(N)=O)C1,?,?,–,–,-92.4
Cc1c(Cl)cccc1NC(=O)C(C)n1c(=O)cc(C)c2c(C)nn(-c3ccccc3)c21 (stereo not given),·,·,·,·,–
O=C(NCCOCc1ccccc1)C(c1ccccc1)c1ccccc1,?,–,–,–,–
Cc1cc(SCC(=O)NCc2ccc(Cl)cc2)nc(=O)[nH]1,·,·,·,·,–
CCc1ccc(NC(=O)CCc2c(C)nn(-c3ccc(N4CCOCC4)nn3)c2C)cc1,–,?,45,42,–
SMILES,Pf growth 48h,Pf growth 96h,Shiga toxin inh,CHX counter,HCMV antiviral
COC(=O)CN1C(=O)COc2ccc(S(=O)(=O)N3CCCCC3)cc21,·,·,·,·,–
CCc1nnc(NC(=O)CSc2ccc(Cl)cc2)s1,–,?,–,–,–
Cc1cccc(NC(=O)CSc2nc3ccccc3nc2N2CCC(C)CC2)c1,·,·,·,·,-88
N#C/C(=C\c1ccc(/C=C(/C#N)c2nn(CCO)c(N)c2C#N)cc1)c1nn(CCO)c(N)c1C#N,–,–,–,–,?
Cc1cccnc1NC(=O)Nc1ccccc1,–,–,49.0,26.7,–
CC1=NN(S(=O)(=O)c2ccc(Cl)cc2Cl)C(=O)c2ccccc2O1,–,–,–,12,–
Cc1cccc(Cn2cc(S(=O)(=O)c3ccc(Cl)cc3)c(=O)c3cc4c(cc32)OCO4)c1,·,·,·,·,–
O=C1CCC(=O)N1c1ccc(CSc2nc3ccccc3[nH]2)cc1,–,–,87,27,–
Cc1ccc(OCC(=O)Nc2nnc(SCc3cc(=O)c4ccccc4[nH]3)s2)cc1,·,·,·,·,–
O=C(NC1CCN(Cc2ccc(F)cc2)CC1)c1ccccc1,–,–,–,–,–
O=C(NCCCN1CCOCC1)c1cc(-c2ccc(F)cc2)no1,–,?,–,–,–
CCOc1ccc(NC(=O)COc2ccc(C(=O)NCCc3ccccc3)cc2)cc1,–,–,–,–,-81
CCOC(=O)c1cc(-c2ccco2)nc2c1c(C)nn2CCC#N,8.28µM,?,–,–,–
